# TLR9-MyD88 block = blocks human TLR9 binding to MyD88. Q9NR96+Q99836. CHO BLA complementation TLR9-MyD88, CCF4 FRET ratio. inhibition, % at 4.98 µM. 0.21% of 340,000 active. AID 504734;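 active means inhibition above the mean over all tested compounds plus 3 SD, cut at about 21% in these data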;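 further: 0% = DMSO only wells and 100% = clavulanate BLA inhibitor control wells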
# TLR4-MyD88 BLA = blocks binding of human TLR4 to MyD88 | O00206+Q99836 | HeLa CL3-4 TLR4/MyD88 BLA complementation, FRET ratio | inhibition, % at 8.4 µM | 0.18% of 200,000 active; in the data active means inhibition above about 25%;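 further: 0% = vehicle and 100% = reference inhibitor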
# ABHD5-PLIN5 inh = ABHD5-PLIN5 protein interaction inhibition | inhibition, % at 4 µM | Split G. princeps luciferase complementation, luminescence, 4 h | 0.78% of 360,000 active | Q00G26+Q8WTS1 | AID 602281;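 active means inhibition above the mean inhibition across every tested compound plus 3 SD, cut at about 22% in these data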;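 further: 0% = DMSO only wells and the 100% control is not disclosed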
# Target sequence (Q00G26 whole entry, looked up): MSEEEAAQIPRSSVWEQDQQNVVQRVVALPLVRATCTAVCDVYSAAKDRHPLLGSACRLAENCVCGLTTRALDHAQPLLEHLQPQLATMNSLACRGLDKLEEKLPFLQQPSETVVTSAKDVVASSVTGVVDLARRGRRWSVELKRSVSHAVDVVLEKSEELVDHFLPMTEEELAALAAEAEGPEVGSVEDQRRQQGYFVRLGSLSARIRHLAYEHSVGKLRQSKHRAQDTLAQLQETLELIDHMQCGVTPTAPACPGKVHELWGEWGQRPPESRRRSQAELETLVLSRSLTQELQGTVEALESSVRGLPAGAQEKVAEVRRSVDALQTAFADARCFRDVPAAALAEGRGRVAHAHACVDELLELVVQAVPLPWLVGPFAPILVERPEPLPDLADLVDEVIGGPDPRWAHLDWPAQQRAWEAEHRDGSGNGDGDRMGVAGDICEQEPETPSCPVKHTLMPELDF
# Target sequence (Q8WTS1 whole entry, looked up): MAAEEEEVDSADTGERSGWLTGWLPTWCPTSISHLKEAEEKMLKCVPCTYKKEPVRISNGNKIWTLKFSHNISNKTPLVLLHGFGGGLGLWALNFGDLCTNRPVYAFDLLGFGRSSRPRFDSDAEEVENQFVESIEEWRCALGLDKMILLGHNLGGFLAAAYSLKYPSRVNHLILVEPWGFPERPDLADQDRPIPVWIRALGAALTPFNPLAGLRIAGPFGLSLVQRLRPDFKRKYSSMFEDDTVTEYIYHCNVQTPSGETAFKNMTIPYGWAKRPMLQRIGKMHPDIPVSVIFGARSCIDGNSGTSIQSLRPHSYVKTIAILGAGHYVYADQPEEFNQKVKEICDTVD
# HTR2A ag = agonists of mouse serotonin 5-HT2A receptor (HTR2A); P35363; CHO-K1 mHTR2A beta-arrestin complementation, luminescence; percent of 30 µM serotonin response; activation, % at 7.6 µM; 0.66% of 360,000 active; AID 624169;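 active means activation above a run cutoff, the mean activation of all tested compounds plus 3 SD, cut at about 14% in these data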;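 further: 0% = plate median of compound wells and 100% = 30 µM serotonin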
# NOD2-RIPK2 inh = inhibitors of human NOD2-RIPK2 interaction; O43353; CHO BLA complementation NOD2-RIPK2, CCF4 ratio; inhibition, % at 4.98 µM; 0.38% of 360,000 active; AID 624267; in the data active means inhibition above about 21%;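 further: 0% = vehicle only and 100% = reference blocker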
# CRFBP-R2 block = CRF-BP/CRF-R2 complex antagonism; HEK293 CRF-R2/CRF-BP, CRF-induced calcium fluorescence; inhibition, % at 11.8 µM; 0.59% of 350,000 active; AID 588475;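 active means inhibition of the ligand-induced calcium signal above about 50% at the single tested concentration, limit read from the data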
# ABHD5-PLIN5 conf = ABHD5-PLIN5 interaction inhibition, confirmed; shares compounds with ABHD5-PLIN5 inh; biochemical ABHD5-PLIN5 interaction, luminescence; inhibition, % at 4 µM; 67% of 2,200 active; AID 651612; in the data active means inhibition above about 23%;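 further: 0% = DMSO vehicle wells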
# HNF4 split-luc = counter-screen for ABHD5-PLIN5 inhibitors: HNF4 split-luciferase. 77% of 2,200 active. inhibition, % at 4 µM. shares compounds with ABHD5-PLIN5 inh. HNF4 dimerization, luminescence, biochemical;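 active means mean inhibition across replicate wells exceeding the computed hit threshold, cut at about 13% in these data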;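 further: light from luciferase halves that rejoin when HNF4 fusion proteins dimerize; 0% = DMSO only wells and the 100% control is not given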
# * hit, by the source's call; / = no result shown. Sampled rows, rich in hits. Any-hit rate of the full collection: about 2.4%.
SMILES,TLR9-MyD88 block,TLR4-MyD88 BLA,ABHD5-PLIN5 inh,HTR2A ag,NOD2-RIPK2 inh,CRFBP-R2 block,ABHD5-PLIN5 conf,HNF4 split-luc
COc1cc(CNC(C)(C)CO)cc(Br)c1OCc1ccc(Cl)cc1,-4,-2,28*,-5,5,-22,13,0
CCOC(=O)C(=Cc1ccc(-n2ccnc2)cc1)C(=O)OCC,4,3,63*,-4,6,10,88*,96*
COc1ccc(Br)cc1/C(C)=N/NC1=NCCN1,-5,6,12,-1,-1,-57,/,/
CC1=NN(c2ccccc2)C(=O)/C1=C/C=C/c1ccccc1,-1,4,25*,-3,1,-24,98*,90*
O=C(c1cc2nc(-c3ccccc3)cc(-c3ccccc3)n2n1)N1CCCC1,-16,-4,1,0,2,-40,/,/
CC1C/C(=C\c2cccnc2)C(=O)/C(=C/c2cccnc2)C1 (stereo not drawn),-2,3,91*,1,6,-1,100*,93*
COc1cc(/C=C2\SC(=O)N(Cc3ccc(F)cc3)C2=O)cc([N+](=O)[O-])c1O,-9,-4,-1,6,7,43,/,/
CCc1cc(C(c2ccc(OC)c(OC)c2)N2CCOCC2)c(NC(=O)c2ccccc2)s1 (stereo not drawn),4,3,33*,2,-5,-5,99*,86*
O=C(O)c1cccc(N2C(=O)C=CC2=O)c1,-2,/,37*,7,-11,-14,44*,104*
O=C(O)c1ccccc1Sc1c([N+](=O)[O-])cc(C(F)(F)F)cc1[N+](=O)[O-],2,-1,27*,0,-2,18,47*,30*
O=C(O)c1ccc(/C=C2\COc3ccccc3C2=O)cc1,-1,/,32*,-2,-5,-5,84*,78*
Cc1ccc(N2C(=O)c3cccc4c([N+](=O)[O-])ccc(c34)C2=O)c2cccnc12,8,/,1,1,13,20,/,/
O=C(/C=C/c1ccc(Br)cc1)c1ccco1,-8,10,79*,-6,-4,-51,99*,99*
O=C(/C=C/c1ccc(Br)cc1)c1ccc(NC(=O)c2ccco2)cc1,-7,4,29*,-4,2,-11,61*,46*
CCC(=O)N1CCC1(C)C(=O)Nc1cc(-c2ccccc2)nn1C (stereo not drawn),/,/,-2,-2,6,/,/,/
CCOC(=O)N(C)c1c(CC)nc2c(OCc3ccccc3C)cccn12,/,/,-1,-7,-16,/,/,/
CCOC(=O)c1c(C)oc2c1c(CN1CCN(CCO)CC1)c(O)c1ccccc12,10,8,35*,0,5,-3,63*,25*
O=C(O)/C=C/C(=O)c1ccc(O)cc1,-5,/,86*,-2,2,0,96*,104*
CCN1C(=O)N/C(=C/c2ccc(Sc3ccc(C)cc3)o2)C1=O,-1,9,2,0,-2,-52,/,/
COc1cc(/C=C2\COC/C(=C\c3cc(OC)c(OC)c(OC)c3)C2=O)cc(OC)c1OC,12,/,47*,10,10,-24,101*,101*
O=C(NC1CCCC1)C(C1CC1)n1c(C2CC2)nc2ccccc21 (stereo not drawn),/,/,2,1,-10,/,/,/
O=C(O)c1ccc(/C=C/C(=O)c2ccc3c(c2)OCCCO3)cc1,6,/,49*,-5,1,26,48*,43*
O=C(/C=C/c1ccc(-c2ccccc2[N+](=O)[O-])o1)c1ccco1,2,10,30*,-3,-6,9,64*,48*
CCOC(=O)C1(C)CCN1C(=O)c1cc(-c2ccc(Cl)cc2)oc1C (stereo not drawn),/,/,6,1,5,/,/,/
CCCCCc1cc(=O)oc2c(C(CCN3CCCC3)c3ccc(N(C)C)cc3)c(OC)cc(OC)c12 (stereo not drawn),2,/,9,-14,8,-9,/,/
SMILES,TLR9-MyD88 block,TLR4-MyD88 BLA,ABHD5-PLIN5 inh,HTR2A ag,NOD2-RIPK2 inh,CRFBP-R2 block,ABHD5-PLIN5 conf,HNF4 split-luc
O=C(NCc1ccccc1)C1C(c2ccc3c(c2)OCO3)=Nc2ccccc2N1C(=O)c1cccc2ccccc12 (stereo not drawn),/,/,8,-1,-11,/,/,/
CCc1nc2ccc(C(=O)NCCCn3ccnc3)cn2c1N(C)Cc1ccc(N(C)C)cc1,/,/,5,-3,-16,/,/,/
Cc1ccc(/C=C/C(=O)N2CC(C)CC(C)C2)o1 (stereo not drawn),5,4,28*,2,-2,2,23*,36*
COCCNC(=O)C1CCCN(Cc2ccccc2-c2ccccc2)CC1 (stereo not drawn),/,/,-2,-5,-6,/,/,/
COc1ccccc1N(C)S(=O)(=O)c1ccc(C(=O)Nc2ncc(C)s2)cc1,-8,/,-12,-17,2,-4,/,/
CNC(=O)c1ccc(Nc2nnc(-c3ccc(O)cc3)c3ccccc23)cc1,-3,/,-3,-3,4,12,/,/
CCCCN(CCCNC(=O)c1ccc2c(c1)NC(=O)CN2C)c1ccccc1,6,/,70*,-2,-2,6,52*,72*
Cc1ccc(NS(=O)(=O)c2ccc(N3CCN(c4ccc(O)cc4)CC3)c([N+](=O)[O-])c2)c(C)c1,-1,-14,35*,-5,-12,-10,12,10
O=[N+]([O-])c1ccc(S(=O)(=O)c2cccc(C(F)(F)F)c2)nc1,17,/,52*,-7,79*,-6,88*,113*
O=C1Nc2ccccc2C1=Nc1cccc(Cl)c1,-7,/,78*,0,4,5,-14,0
OC(CN1CCOCC1)Cn1c2ccccc2c2ccccc21 (stereo not drawn),-7,/,-3,3,4,-3,/,/
CCOc1c(C)cnc2c1c(=O)n(CC(=O)NCC1CCCO1)c(=O)n2C (stereo not drawn),1,/,6,4,-18,7,/,/
Cc1ccccc1-c1csc(C(O)c2ccccc2)n1 (stereo not drawn),/,/,-6,5,2,/,/,/
CC(C)CN(C(=O)COC(=O)CCSc1ccc(Cl)cc1)c1c(N)n(Cc2ccccc2)c(=O)[nH]c1=O,-12,/,-2,-2,-8,12,/,/
O=C(Nc1nc2ccccc2s1)c1ccc2sc([C@H]3C[C@H](O)[C@@H](CO)O3)nc2c1,/,/,2,1,7,/,/,/
Cc1cccc(C(=O)Oc2ccc(/C=N/NC(=O)c3ccccc3O)cc2)c1,-9,1,-6,-1,-10,5,/,/
CCCCN1C(=O)C(=O)NC[C@H]1Cc1cccc2ccccc12,/,/,16,3,-1,/,/,/
CNc1cncc(-c2ccc(C)cc2)n1,/,/,1,1,1,/,/,/
Cc1ccc(S(=O)(=O)NC(=O)C2(C)CCN2C(=O)c2ccccc2)cc1 (stereo not drawn),/,/,10,-3,11,/,/,/

# Screening results: PubChem BioAssay, several laboratories
